Measurements as given in PubChem BioAssay (NCI).
About 83,000 compounds went through this panel and 20% of them were active in at least one assay; those are over-represented in the sample as a whole.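 For each line, cells grew in 96-well plates with the test compound present at a single concentration for 48 hours.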 Unmarked numbers belong to inactive results. Activity calls are given as the source filed them. How the source made its calls: active means growth percent below 10; inactive means the rest.

Tests used:
Experiment in all cases: NCI-60 one-dose screen, 48 h (100 = growth as untreated, 0 = no growth, -100 = all killed)
Details in all cases: 10 µM
[1] = tested on: NCI-H23 lung
[2] = tested on: NCI-H226 lung
[3] = tested on: NCI-H322M lung
[4] = tested on: HOP-62 NSCLC
[5] = tested on: NCI-H460 lung
[6] = tested on: NCI-H522 lung
[7] = tested on: A549/ATCC NSCLC
[8] = tested on: 786-0 renal
[9] = tested on: COLO 205 colon
[10] = tested on: DU-145 prostate
[11] = tested on: K-562 leukemia
[12] = tested on: MALME-3M melanoma
[13] = tested on: MDA-MB-231 breast
[14] = tested on: RXF 393 renal
[15] = tested on: SF-268 CNS
[16] = tested on: SF-295 CNS
[17] = tested on: SF-539 CNS
[18] = tested on: UACC-257 melanoma
[19] = tested on: M14 melanoma
[20] = tested on: HCT-15 colon

Compound	growth [1]	growth [2]	growth [3] [%]	growth [4]	growth [5]	growth [6]	growth [7]	growth [8]	growth [9]	growth [10]	growth [11]	growth [12]	growth [13]	growth [14]	growth [15]	growth [16]	growth [17]	growth [18]	growth [19]	growth [20]
O=C1NC(=O)N(Cc2ccccc2)CC1Br (stereo not given)	52.6%	83.2%	104	79.2%	96.7%	-9.22% (active)	102%	63%	64.9%	104%	37.4%	77.8%	89.3%	68%	80.2%	136%	86.5%	82.1%	11.4%	45.2%
Clc1cc2c(c(CSc3nc4ccccc4n4cccc34)c1)OCOC2	77.9%	134%	83.2	88.2%	66.6%	59.8%	29.9%	93.4%	84.1%	106%	74.4%	88.2%	65.8%	34.2%	85.4%	79.5%	67.2%	61.3%	87.5%	71.4%
CCCCCCCNc1nc(C=O)ncc1-c1ccc(C(F)(F)F)cc1	99.8%	98%	84.4	101%	103%	80.1%	96.4%	97%	95.8%	106%	89.4%	86.8%	117%	97%	98.8%	103%	107%	107%	102%	97.6%
COc1ccc(-c2nsc3c2NC(=O)CC3c2ccc(F)cc2)cc1 (stereo not given)	59.5%	75.2%	39.6	44.3%	17.2%	3.06% (active)	27.2%	57.5%	9.44% (active)	58.7%	10.1%	31.1%	68.7%	62.9%	63.4%	37.5%	43.9%	58.3%	24%	24.4%
S=c1[nH]ccn1-c1c(Cl)cccc1Cl	100%	98.6%	102	93.5%	101%	11%	28.9%	98.8%	115%	125%	103%	109%	102%	106%	118%	99.1%	94.4%	-4.51% (active)	98.1%	100%
Cc1ccc(NC(=O)NC2CCCCC2)cc1	108%	95.5%	92.2	96.1%	102%	82.8%	91.5%	98.6%	105%	114%	98%	108%	115%	102%	108%	105%	102%	80.6%	107%	96.3%
CN(C)CCN=c1nc2c(c(N)n1-c1ccccc1)c(=S)n(-c1ccccc1)c(=S)n2-c1ccccc1	67.6%	82.3%	58.5	6.19% (active)	3.8% (active)	34.2%	35.3%	-83.5% (active)	6.65% (active)	45%	-11.4% (active)	-89.5% (active)	-13% (active)	-39.1% (active)	24%	-61.5% (active)	-86.9% (active)	-74.6% (active)	-84.4% (active)	18.8%
O=C1C(c2ccccc2)C2C=CC(C2)N1O (stereo not given)	105%	101%	102	105%	111%	96.4%	112%	102%	104%	114%	96.9%	109%	102%	104%	107%	122%	113%	105%	111%	106%
CCCCCCN(CCCCCC)CC(O)c1ccc2c3c(cccc13)CC2 (stereo not given)	30.5%	69.9%	65.9	85.2%	42.6%	30.1%	64.1%	43.1%	64.1%	76.4%	46.2%	71.7%	72.9%	67.2%	76.4%	49.4%	70%	67.9%	28.2%	44.2%
Cc1ccc(C)c(C(O)(c2cc(C)ccc2C)C2(O)CCCCC2)c1	88.5%	82.7%	104	112%	95.7%	61.4%	92.9%	90.6%	96.7%	104%	87.3%	91.7%	96.9%	91%	94.2%	95.9%	94.6%	102%	98.6%	94.5%
NC(=S)N=Nc1c(O)c2ccccc2c2ccccc12	6.64% (active)	94.2%	82.3	29.8%	51.9%	44.8%	23.7%	101%	92.3%	-8.94% (active)	42.2%	60.5%	76.7%	99.4%	56.7%	82.7%	16.1%	-61.3% (active)	-68.6% (active)	23.3%
Nc1nc(N)c(NC(=O)CNc2ccc(C(=O)O)cc2)c(N)n1	112%	98%	106	107%	110%	92%	102%	107%	110%	121%	106%	112%	106%	96.4%	119%	99.2%	101%	103%	111%	112%
COc1cc(-c2nc(Nc3nc4ccccc4s3)[nH]c(=O)c2C#N)cc(OC)c1O	105%	102%	124	99.5%	105%	97.2%	106%	101%	100%	113%	100%	118%	106%	105%	123%	116%	108%	102%	96.3%	107%
O=C(Nc1cccc(-n2cc(-c3ccncc3)c(-c3ccc(O)c(Cl)c3)n2)c1)c1cc(C(F)(F)F)cc(C(F)(F)F)c1	57.5%	75.9%	74.3	78.9%	21.5%	24.3%	33.7%	71.4%	94.8%	73.5%	35.9%	70.4%	-45% (active)	33.5%	76.8%	24.9%	56.1%	66.9%	59.6%	44.9%
COc1ccc(-c2cc(/C=C3\C(=O)Nc4ccc(Cl)cc43)[nH]n2)cc1OC	101%	85.5%	70.6	97.7%	79.9%	89%	89.5%	102%	89.7%	76.4%	100%	87.3%	79.6%	88.5%	85.8%	99.6%	82.2%	132%	101%	77.5%
N=C(N)c1ccc(-c2ccc(-c3ccco3)o2)cc1	94.8%	77.8%	67	81.7%	62.8%	95%	68.7%	79.9%	-90.2% (active)	88.2%	7.46% (active)	53%	52.4%	62.5%	74.4%	61.4%	83.1%	64.2%	74%	31.2%

Compound	growth [1]	growth [2]	growth [3] [%]	growth [4]	growth [5]	growth [6]	growth [7]	growth [8]	growth [9]	growth [10]	growth [11]	growth [12]	growth [13]	growth [14]	growth [15]	growth [16]	growth [17]	growth [18]	growth [19]	growth [20]
O=C(N/N=C/c1cc2ccccc2c2ccccc12)c1cc(O)c(O)c(O)c1	70.2%	95.6%	74.6	54.5%	88.1%	-41.3% (active)	94.4%	82.6%	72.7%	75.8%	20.2%	49%	68.4%	75%	46.7%	88.8%	50%	75.3%	61%	60%
CC/C(=C(/c1ccc(OCCN(C)C)cc1)c1ccc(OC(=O)CCCCC(=O)c2c(C)[nH]c(/C=C3\N=C(c4ccc[nH]4)C=C3OC)c2C)cc1)c1ccccc1	86.7%	54.4%	72.2	77.9%	61.2%	4.55% (active)	52.4%	67.4%	72%	34.2%	7.12% (active)	39.5%	-17.5% (active)	37.2%	51.5%	72.6%	78.6%	90.1%	-1.63% (active)	27.1%
O=C1ON=[N+](c2ccc(Cc3ccc([N+]4=NOC(=O)C4CN4CCOCC4)cc3)cc2)C1CN1CCOCC1 (stereo not given)	62.1%	85.5%	82.5	77%	82.9%	37%	69.1%	74%	99.9%	101%	26.4%	65.6%	60.5%	72.2%	78.3%	44.1%	77.5%	75.1%	69.5%	78.6%
C[C@@H]1C=C2C(=O)O[C@@H]3CC[C@H](C1)[C@]23O	80.6%	106%	82.5	71.7%	80.9%	2.22% (active)	67.1%	103%	74%	-25.9% (active)	27.5%	93.2%	89%	9.76% (active)	93.3%	114%	90.8%	46.8%	80.2%	62.5%
O=S(=O)(NCCCNc1nccc(-c2c(-c3ccc(F)cc3)nc3sccn23)n1)c1ccc2ccccc2c1	66.2%	57.4%	49.6	81.3%	22.7%	46.2%	28.9%	55.5%	10.1%	46.4%	3.75% (active)	50.3%	34.9%	66.7%	40.3%	43.7%	85.3%	56.8%	47.7%	35.1%
COc1ccc(Oc2nc(NC3CCCC3)nc(Sc3ccc(OC)cc3)n2)cc1	79.6%	67.4%	90.5	75.7%	47.7%	66.9%	72.8%	79.9%	82.2%	91.7%	53.3%	69.6%	50.1%	74.1%	55.6%	67.4%	83.4%	87.3%	87.6%	43.9%
CCOC(=O)C(NC(=O)C(Cl)Cl)C(O)c1ccccc1 (stereo not given)	102%	93.1%	105	82.8%	102%	122%	117%	129%	126%	102%	87.5%	108%	98.3%	78.7%	99.3%	76.1%	99.5%	105%	92.6%	117%
COc1ccc(N2C(=O)C3c4[nH]c5ccc(OCc6ccccc6)cc5c4C4CCC(C(C)C)CC4C3C2=O)cc1 (stereo not given)	104%	104%	102	113%	103%	34.6%	99.4%	97.6%	102%	113%	117%	107%	101%	102%	96.7%	114%	118%	96.1%	124%	16.3%
COc1ccc(N=C2C(=Nc3ccc(OC)cc3)N(c3ccc(N(C)C)cc3)C(=S)N2c2ccc(OC)cc2)cc1	90.9%	104%	90.3	64.3%	85%	84.8%	90.4%	12.3%	109%	85.7%	61.9%	72.9%	90.2%	106%	90.2%	2.47% (active)	54.2%	76.1%	65.3%	74.4%
N#Cc1ncc(-c2ccc(C(F)(F)F)cc2)c(NCc2cc(C(F)(F)F)cc(C(F)(F)F)c2)n1	10.6%	43.8%	70.2	39.2%	2.11% (active)	12.2%	29.2%	40.3%	-24.1% (active)	28.2%	16.1%	10.1%	39.4%	35.8%	56.8%	4.36% (active)	66.4%	28.7%	40%	7.65% (active)
COc1ccc(CN2CCC(N3CCCC3=O)c3cc(Cl)ccc32)cc1 (stereo not given)	96%	114%	104	98.3%	110%	75.6%	104%	109%	110%	116%	106%	88.6%	123%	126%	108%	124%	110%	112%	97%	104%
COc1cc(-c2cc(/C=C/C(=O)c3ccc(F)c(F)c3)[nH]n2)cc(OC)c1OC	55.9%	65.6%	74.1	78.7%	58.1%	47.4%	36.4%	80.5%	61.4%	72.9%	29.8%	72.5%	49.7%	76.9%	61.7%	10.4%	65.6%	80.8%	67.9%	46.6%
COc1ccc(-c2nc(-c3nc4cc(Cl)c(F)cc4[nH]3)c3ccccn23)cc1	85.8%	85.1%	69.6	89.5%	81.1%	39.5%	49.4%	79.9%	79.1%	80.3%	40.3%	97.4%	57.5%	87.8%	75.3%	45.1%	92.8%	61.9%	66.2%	59.5%
CC1(C)OC2=C(CC1Br)C(=O)C(=O)c1ccccc12 (stereo not given)	-64.3% (active)	-6.31% (active)	27.1	-88.1% (active)	3.62% (active)	-67.6% (active)	-39.9% (active)	-40.4% (active)	-87.8% (active)	-95.1% (active)	-5.94% (active)	-90.9% (active)	-25.1% (active)	-97.9% (active)	-87.6% (active)	-84.5% (active)	-82% (active)	-89.3% (active)	-91.2% (active)	-58.5% (active)
COc1ccc2c(c1)O/C(=C\c1ccc([N+](=O)[O-])s1)C2=O	5.99% (active)	69.9%	29.7	45.6%	2.82% (active)	-72.5% (active)	33.9%	69%	-30% (active)	-6.02% (active)	-1.48% (active)	80%	37.4%	-17.3% (active)	-9.02% (active)	69%	34.5%	64.4%	30.3%	0.318% (active)
